# Data reported in PubChem BioAssay (Tox21).
# Results filed as inconclusive are left out. A call without a number means that no potency is given here. Active and inactive are the calls of the source. The call rests on the fitted dose curve; in most records, active means well fitted cell-killing curve with a large enough effect in the repeat runs; inconclusive means weak or mixed curves, or effect the other way; inactive means flat fitted curve, though single readings scatter.
# Test: cAMP Responsive Elements (CRE) small molecule antagonists, cell-based qHTS assay: qHTS cell viability counter screen (AID 2060913); further: nearly all actives have a fitted effect of over 40% in size
# Conditions: CRE-bla HEK293T viability, CellTiter-Glo luminescence, 5 h; series mostly up to 92.4 µM
# Method in brief: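 HEK293T CRE-bla, 2,000 cells/well, 18 h preincubation; cpd in DMSO + NKH477 0.25 uM final, 3 h 37 C/5% CO2; LiveBLAzer 2 h RT, then CellTiter-Glo 30 min RT, luminescence.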
row,SMILES,Potency
1,CCCCCCCCCC[N+](C)(C)[O-],inactive
2,Cc1ccc2n[nH]nc2c1,inactive
3,CCCC(=O)c1ccccc1,inactive
4,O=C=NCCCCCCN=C=O,inactive
5,CC1=CC(O)CC(C)(C)C1 (stereo not given),inactive
6,CC(=O)OC1CCCCC1,inactive
7,CCN(CC)C(=O)C1CN2CCc3cc(OC)c(OC)cc3C2CC1OC(C)=O (stereo not given),inactive
8,O=C(O)CCCC(=O)O,inactive
9,CCCCNC(N)=O,inactive
10,Cc1ccccc1,inactive
11,COCCOCCOCCOCCOCCO,inactive
12,Cc1ccccc1N=Nc1ccc(N=Nc2c(O)ccc3ccccc23)c(C)c1,inactive
13,CCCCc1ccc2cccc(S(=O)(=O)O)c2c1,inactive
14,CCCC(=O)OCOC(=O)C1=C(C)NC(C)=C(C(=O)OC)C1c1cccc(Cl)c1Cl (stereo not given),inactive
15,C/C=C(\C)C(=O)OCC/C=C\CC,inactive
16,CCOC(=O)C1OC1c1ccccc1 (stereo not given),inactive
17,O=[N+]([O-])c1cccc(C(F)(F)F)c1,inactive
18,CCC1(C)NC(=O)NC1=O (stereo not given),inactive
19,CCOC(=O)/C=C/C(=O)O,inactive
20,O=C(O)c1ccccc1C(c1ccc(O)cc1)c1ccc(O)cc1,inactive

row,SMILES,Potency
1,Cc1c(I)c(=O)n(-c2ccccc2)n1C,inactive
2,NCCCCCCN,inactive
3,C=C(C)C1CC=C(C)C(=O)C1 (stereo not given),inactive
4,Nc1ccnc(=O)[nH]1,inactive
5,CCCCCCC(O)CCOC(C)=O (stereo not given),inactive
6,c1ccc(-c2ccc(C(c3ccccc3)n3ccnc3)cc2)cc1 (stereo not given),inactive
7,CC(=O)Oc1c(C)c(C)c2c(c1C)CC[C@@](C)(CCC[C@H](C)CCC[C@H](C)CCCC(C)C)O2,inactive
8,O=C(O)CCCl,inactive
9,CCOC(=O)CC1(C)OCC(C)O1 (stereo not given),inactive
10,C[N+]1([O-])CCOCC1,inactive
11,CCC(N)(CO)CO,inactive
12,O=[N+]([O-])c1ccc(CCO)cc1,inactive
13,CCO[Si](CC(C)C)(OCC)OCC,inactive
14,CCO[Si](C)(CCCOCC1CO1)OCC (stereo not given),inactive
15,COc1ccccc1NC(=O)CC(C)=O,inactive
16,CO[Si](C)(OC)c1ccccc1,inactive
17,O=C(/C=C/C=C/c1ccc2c(c1)OCO2)N1CCCCC1,inactive
18,CC1CC(=O)NN=C1c1ccc(NCC(C)(C)NCC(O)COc2cc(Cl)ccc2C#N)cc1 (stereo not given),inactive
19,COc1cc(/C=C/c2ccccc2)oc(=O)c1,inactive
20,CCC(C)OC(=O)N1CCCCC1CCO (stereo not given),inactive

# Test: cAMP Responsive Elements (CRE) small molecule agonists, cell-based qHTS assay: qHTS cell viability counter screen (AID 2060914); further: nearly all actives have a fitted effect of over 50% in size
# Conditions: CRE-bla HEK293T viability, CellTiter-Glo luminescence, 5 h; series mostly up to 92.4 µM
# Method in brief: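 In the same wells as the reporter read, viability of CRE-bla HEK 293T cells was quantified by CellTiter-Glo luminescence after a 3 h compound exposure.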
row,SMILES,Potency
1,CCCCCCCCCC[N+](C)(C)[O-],inactive
2,Cc1ccc2n[nH]nc2c1,inactive
3,CCCC(=O)c1ccccc1,inactive
4,O=C=NCCCCCCN=C=O,inactive
5,CC1=CC(O)CC(C)(C)C1 (stereo not given),inactive
6,CC(=O)OC1CCCCC1,inactive
7,CCN(CC)C(=O)C1CN2CCc3cc(OC)c(OC)cc3C2CC1OC(C)=O (stereo not given),inactive
8,O=C(O)CCCC(=O)O,inactive
9,CCCCNC(N)=O,inactive
10,Cc1ccccc1,inactive
11,COCCOCCOCCOCCOCCO,inactive
12,Cc1ccccc1N=Nc1ccc(N=Nc2c(O)ccc3ccccc23)c(C)c1,inactive
13,CCCCc1ccc2cccc(S(=O)(=O)O)c2c1,inactive
14,CCCC(=O)OCOC(=O)C1=C(C)NC(C)=C(C(=O)OC)C1c1cccc(Cl)c1Cl (stereo not given),inactive
15,C/C=C(\C)C(=O)OCC/C=C\CC,inactive
16,CCOC(=O)C1OC1c1ccccc1 (stereo not given),inactive
17,O=[N+]([O-])c1cccc(C(F)(F)F)c1,inactive
18,CCC1(C)NC(=O)NC1=O (stereo not given),inactive
19,CCOC(=O)/C=C/C(=O)O,inactive
20,O=C(O)c1ccccc1C(c1ccc(O)cc1)c1ccc(O)cc1,inactive

row,SMILES,Potency
1,Cc1c(I)c(=O)n(-c2ccccc2)n1C,inactive
2,NCCCCCCN,inactive
3,C=C(C)C1CC=C(C)C(=O)C1 (stereo not given),inactive
4,Nc1ccnc(=O)[nH]1,inactive
5,CCCCCCC(O)CCOC(C)=O (stereo not given),inactive
6,c1ccc(-c2ccc(C(c3ccccc3)n3ccnc3)cc2)cc1 (stereo not given),inactive
7,CC(=O)Oc1c(C)c(C)c2c(c1C)CC[C@@](C)(CCC[C@H](C)CCC[C@H](C)CCCC(C)C)O2,inactive
8,O=C(O)CCCl,inactive
9,CCOC(=O)CC1(C)OCC(C)O1 (stereo not given),inactive
10,C[N+]1([O-])CCOCC1,inactive
11,CCC(N)(CO)CO,inactive
12,O=[N+]([O-])c1ccc(CCO)cc1,inactive
13,CCO[Si](CC(C)C)(OCC)OCC,inactive
14,CCO[Si](C)(CCCOCC1CO1)OCC (stereo not given),inactive
15,COc1ccccc1NC(=O)CC(C)=O,inactive
16,CO[Si](C)(OC)c1ccccc1,inactive
17,O=C(/C=C/C=C/c1ccc2c(c1)OCO2)N1CCCCC1,inactive
18,CC1CC(=O)NN=C1c1ccc(NCC(C)(C)NCC(O)COc2cc(Cl)ccc2C#N)cc1 (stereo not given),inactive
19,COc1cc(/C=C/c2ccccc2)oc(=O)c1,inactive
20,CCC(C)OC(=O)N1CCCCC1CCO (stereo not given),inactive
